Source: PubChem BioAssay (EPA / NIEHS)
Results filed as inconclusive are left out. Activity calls are given as the source filed them. The calls were made as follows, unless noted: active = hit-call score of the fitted dose curve at least 0.9, where 1 is the maximum; inactive = score below 0.9.

Tests used:
[1] = BSK_3C_TissueFactor: BioMAP Diversity Plus: 3C Assay for Tissue Factor Biomarker Activity (AID 2282997); details: BioMAP 3C HUVEC, tissue factor biomarker readout; actives raise or lower the signal
Procedure, shortened: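 After a 24 h chemical exposure of primary human umbilical vein endothelial cells, Tissue Factor levels were quantified by ELISA.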

[2] = BSK_3C_VCAM1: BioMAP Diversity Plus: 3C Assay for Vascular cell adhesion molecule 1 (VCAM1) Biomarker Activity (AID 2282999); details: BioMAP 3C HUVEC, VCAM1 ELISA, cytokine-stimulated; actives raise or lower the signal
Procedure, shortened: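 Vascular primary endothelium (human umbilical vein) was exposed to chemicals and assayed 24 h later. VCAM-1 levels came from ELISA, with DMSO serving as baseline for bidirectional fitting.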

[3] = BSK_3C_Proliferation: Cell Proliferation Assessment in the BioMAP Diversity Plus: 3C Assay (AID 2283006); details: primary human endothelial cells (HUVEC);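 as to AC50: potency may reflect either rise or fall in cell number versus DMSO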
Procedure, shortened: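 HUVEC, sub-confluent; 48 h chemical exposure; 10% TCA fix, 0.1% SRB stain, A560 total protein. Gain or loss of signal fitted both directions vs DMSO control.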

[4] = read-out: E-selectin (Homo sapiens) (UniProt P16581); test: BSK_3C_Eselectin: BioMAP Diversity Plus: 3C Assay for Eselectin Biomarker Activity (AID 2283015); details: primary human endothelial cells (HUVEC); actives raise or lower the signal
Procedure, shortened: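 ELISA read-out of E-selectin on endothelial monolayers after 24 h chemical treatment. Human umbilical vein primary cells served as the system, with DMSO defining baseline activity for bidirectional fitting.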

[5] = read-out: Interleukin-1 alpha (IL1a), IL1A (gene 3552); test: BSK_BE3C_IL1a: BioMAP Diversity Plus: BE3C Assay for Interleukin-1 alpha (IL1a) Biomarker Activity (AID 2283016); details: primary human bronchial epithelial cells; actives raise or lower the signal
Procedure, shortened: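 ELISA read-out of IL-1a from human lung bronchial epithelial primary cells, 24 h post-dose. Gain or loss of signal fitted relative to DMSO negative control.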

[6] = read-out: Monocyte Chemoattractant Protein-1 (MCP1), CCL2 (gene 6347); test: BSK_3C_MCP1: BioMAP Diversity Plus: 3C Assay for Monocyte Chemoattractant Protein-1 (MCP1) Biomarker Activity (AID 2283017); details: primary human endothelial cells (HUVEC); actives raise or lower the signal
Procedure, shortened: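 ELISA read-out of MCP-1 from human umbilical vein endothelial cell cultures harvested 24 h post-dosing. Gain or loss of signal was fitted relative to DMSO.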

[7] = read-out: Interleukin-8 (IL8), CXCL8 (gene 3576); test: BSK_3C_IL8: BioMAP Diversity Plus: 3C Assay for Interleukin-8 (IL8) Biomarker Activity (AID 2283020); details: primary human endothelial cells (HUVEC); actives raise or lower the signal
Procedure, shortened: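 HUVEC, 3C stimulation; 24 h compound exposure; IL-8 read by ELISA; gain or loss of signal fitted relative to DMSO control.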

[8] = BSK_3C_SRB: Viability Assessment in the BioMAP Diversity Plus: 3C Assay (AID 2283023); details: primary human endothelial cells (HUVEC);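 also: fitted both ways against DMSO so a hit may be signal rise or drop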
Procedure, shortened: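 Absorbance at 560 nm of sulforhodamine B-stained (0.1%) total protein served as a cytotoxicity readout in human umbilical vein endothelial cells, 24 h after chemical treatment. Signal was fitted bidirectionally relative to DMSO.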

[9] = read-out: Matrix Metallopeptidase 1 (MMP1), MMP1 (gene 4312); test: BSK_BE3C_MMP1: BioMAP Diversity Plus: BE3C Assay for Matrix Metallopeptidase 1 (MMP1) Biomarker Activity (AID 2283024); details: primary human bronchial epithelial cells; actives raise or lower the signal
Procedure, shortened: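 ELISA read-out of MMP1 in human lung bronchial epithelial primary cultures, 24 h post-dose; bidirectional curve fit vs DMSO baseline, gain or loss of signal scored.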

[10] = read-out: Pselectin, SELP (gene 6403); test: BSK_4H_Pselectin: BioMAP Diversity Plus: 4H Assay for Pselectin Biomarker Activity (AID 2283026); details: primary human endothelial cells (HUVEC); actives raise or lower the signal
Procedure, shortened: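 HUVEC, 24 h chemical exposure; P-selectin read by ELISA. Bidirectional curve fit vs DMSO baseline; gain or loss of signal scored.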

[11] = BSK_4H_SRB: Viability Assessment in the BioMAP Diversity Plus: 4H Assay (AID 2283027); details: primary human endothelial cells (HUVEC);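 also: cells exposed to compound for 24 h before staining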;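 as to AC50: curves fitted both ways versus DMSO so AC50 may be loss or gain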
Procedure, shortened: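 Cytotoxicity readout: sulforhodamine B (0.1%) staining of total protein after 10% TCA fixation, measured at 560 nm in human umbilical vein endothelium at 24 h. DMSO set the baseline; fitting was bidirectional.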

[12] = read-out: Collagen III, COL3A1 (gene 1281); test: BSK_hDFCGF_CollagenIII: BioMAP Diversity Plus: hDFCGF Assay for Collagen III Biomarker Activity (AID 2283056); details: primary human foreskin fibroblasts; actives raise or lower the signal
Procedure, shortened: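 ELISA read-out of collagen III from human skin fibroblast cultures sampled 24 h post-dosing. Values were derived by bidirectional fitting relative to the DMSO vehicle control.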

[13] = read-out: Macrophage colony-stimulating factor (MCSF), CSF1 (gene 1435); test: BSK_hDFCGF_MCSF: BioMAP Diversity Plus: hDFCGF Assay for Macrophage colony-stimulating factor (MCSF) Biomarker Activity (AID 2283060); details: primary human foreskin fibroblasts; actives raise or lower the signal
Procedure, shortened: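 Primary human foreskin fibroblasts dosed with chemical; 24 h later, M-CSF quantified by ELISA; curves fitted in both directions vs DMSO negative control.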

[14] = read-out: Interleukin-1 alpha (IL1a), IL1A (gene 3552); test: BSK_KF3CT_IL1a: BioMAP Diversity Plus: KF3CT Assay for Interleukin-1 alpha (IL1a) Biomarker Activity (AID 2283070); details: primary human keratinocytes with fibroblasts; actives raise or lower the signal
Procedure, shortened: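 Readout is IL-1a level by ELISA, compared bidirectionally with DMSO as baseline. Cells: human keratinocytes co-cultured with foreskin fibroblasts, harvested 24 h post-dose.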

[15] = read-out: Matrix Metallopeptidase 9 (MMP9), MMP9 (gene 4318); test: BSK_KF3CT_MMP9: BioMAP Diversity Plus: KF3CT Assay for Matrix Metallopeptidase 9 (MMP9) Biomarker Activity (AID 2283074); details: primary human keratinocytes with fibroblasts; actives raise or lower the signal;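 as to AC50: MMP9 protein level quantified by ELISA in the co-culture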
Procedure, shortened: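 Values come from bidirectional fitting relative to DMSO of MMP-9 levels, which were measured by ELISA. Measurements were taken 24 h after chemical dosing of a keratinocyte and foreskin fibroblast co-culture.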

[16] = read-out: Interleukin-1 alpha (IL1a), IL1A (gene 3552); test: BSK_LPS_IL1a: BioMAP Diversity Plus: LPS Assay for Interleukin-1 alpha (IL1a) Biomarker Activity (AID 2283080); details: primary human HUVEC with PBMC; actives raise or lower the signal
Procedure, shortened: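 ELISA read-out of IL-1 alpha from a human primary vascular co-culture (endothelium plus PBMC) under LPS, sampled 24 hours post-dosing. Activity was fitted in both directions relative to DMSO controls.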

[17] = BSK_LPS_PGE2: BioMAP Diversity Plus: LPS Assay for Prostaglandin E2 (PGE2) Biomarker Activity (AID 2283082); details: primary human HUVEC with PBMC; actives raise or lower the signal;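 as to AC50: secreted prostaglandin E2 measured by ELISA in LPS-stimulated co-culture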
Procedure, shortened: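 ELISA read-out of PGE2 from human umbilical vein endothelial cells co-cultured with peripheral blood mononuclear cells under LPS, 24 h post-dose. Gain or loss of signal scored relative to DMSO baseline.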

[18] = read-out: Tumor necrosis factor (Homo sapiens) (UniProt P01375); test: BSK_LPS_TNFa: BioMAP Diversity Plus: LPS Assay for Tumour Necrosis Factor alpha (TNFa) Biomarker Activity (AID 2283085); details: primary human HUVEC with PBMC; actives raise or lower the signal;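 as to AC50: TNFa protein level quantified by ELISA in the co-culture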
Procedure, shortened: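 HUVEC/PBMC co-culture, LPS-stimulated; 24 h post-dose; TNFa by ELISA; gain or loss of signal fitted bidirectionally vs DMSO baseline.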

[19] = BSK_SAg_PBMCCytotoxicity: PBMC Cytotoxicity Assessment in the BioMAP Diversity Plus: SAg Assay (AID 2283093); details: primary human HUVEC with PBMC;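 also: PBMC viability measured as Alamar Blue reduction fluorescence at 546/580 nm; fitted both ways against DMSO so a hit may be loss or gain of signal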;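 as to AC50: PBMC superantigen activated with SEB plus TSST-1 one hour after compound addition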
Procedure, shortened: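 Alamar Blue reduction (6 h, 546/580 nm) reports PBMC cytotoxicity after 90 h superantigen activation (SEB, TSST-1; 20 ng/mL final each) with 1 h compound pre-treatment. Gain or loss of signal fitted versus DMSO.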

[20] = target: Estrogen receptor beta (Homo sapiens) (UniProt Q92731); test: OT_ER_ERbERb_0480: Odyssey Thera (OT) 8-hour HEK293T Protein-Complementation Assay for Estrogen Receptor-beta/-beta Homodimer (AID 2283357; active = hit-call score of the fitted dose curve at least 0.9, where 1 is the maximum;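 also: active means signal gain over DMSO baseline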)
Procedure, shortened: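 Fluorescence gain from complemented reporter fragments on ER-beta LBD homodimer in HEK293T was quantified against DMSO controls after 8 h treatment, fixation in 4% formaldehyde and Draq5 staining.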

Measured: AC50

Estrogen receptor beta (Homo sapiens), sequence (Q92731 whole entry, looked up, the tested form may be a part): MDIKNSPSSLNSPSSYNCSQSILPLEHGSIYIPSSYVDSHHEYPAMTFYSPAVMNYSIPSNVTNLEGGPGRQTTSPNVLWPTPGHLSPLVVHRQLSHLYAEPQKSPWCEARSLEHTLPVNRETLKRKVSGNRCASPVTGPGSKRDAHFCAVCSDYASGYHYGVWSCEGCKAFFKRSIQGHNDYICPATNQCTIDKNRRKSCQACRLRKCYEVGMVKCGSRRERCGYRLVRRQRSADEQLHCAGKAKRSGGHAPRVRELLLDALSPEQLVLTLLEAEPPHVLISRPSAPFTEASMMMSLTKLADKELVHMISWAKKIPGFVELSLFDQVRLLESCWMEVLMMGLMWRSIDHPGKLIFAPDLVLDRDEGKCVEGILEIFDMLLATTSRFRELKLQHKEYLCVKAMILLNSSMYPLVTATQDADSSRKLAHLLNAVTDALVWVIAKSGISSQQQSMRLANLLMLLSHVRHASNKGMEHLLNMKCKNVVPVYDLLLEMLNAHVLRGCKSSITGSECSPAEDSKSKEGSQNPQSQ
Tumor necrosis factor (Homo sapiens), sequence (P01375 whole entry, looked up): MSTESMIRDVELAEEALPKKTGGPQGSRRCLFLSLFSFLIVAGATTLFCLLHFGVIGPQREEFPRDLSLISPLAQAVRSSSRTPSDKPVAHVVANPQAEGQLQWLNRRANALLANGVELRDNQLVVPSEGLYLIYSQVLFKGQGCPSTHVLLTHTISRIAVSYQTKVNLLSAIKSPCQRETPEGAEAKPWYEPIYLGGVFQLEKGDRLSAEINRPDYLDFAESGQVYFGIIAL
E-selectin (Homo sapiens), sequence (P16581 whole entry, looked up): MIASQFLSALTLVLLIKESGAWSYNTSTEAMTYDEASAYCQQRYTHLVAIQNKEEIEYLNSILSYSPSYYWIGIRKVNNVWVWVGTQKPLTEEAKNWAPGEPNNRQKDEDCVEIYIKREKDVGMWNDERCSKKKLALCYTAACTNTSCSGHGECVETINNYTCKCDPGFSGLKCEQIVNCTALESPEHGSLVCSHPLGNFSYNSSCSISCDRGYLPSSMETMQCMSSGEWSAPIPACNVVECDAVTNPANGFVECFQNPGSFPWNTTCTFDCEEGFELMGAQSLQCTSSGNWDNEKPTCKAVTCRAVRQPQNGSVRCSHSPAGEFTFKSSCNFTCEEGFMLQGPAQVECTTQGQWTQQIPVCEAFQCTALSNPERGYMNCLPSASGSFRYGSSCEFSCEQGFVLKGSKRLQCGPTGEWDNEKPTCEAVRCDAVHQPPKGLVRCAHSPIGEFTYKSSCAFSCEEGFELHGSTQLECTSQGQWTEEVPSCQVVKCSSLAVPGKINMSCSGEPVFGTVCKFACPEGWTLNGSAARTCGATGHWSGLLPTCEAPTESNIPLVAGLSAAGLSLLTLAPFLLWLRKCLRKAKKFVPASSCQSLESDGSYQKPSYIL

O=[N+]([O-])C=Cc1ccccc1
active: [1] 4.68 µM | [2] 6.25 µM | [3] 1.37 µM | [4] 6.94 µM | [5] 2.28 µM | [6] 7.71 µM | [7] 10 µM | [8] 9.73 µM | [9] 11.3 µM | [10] 5.78 µM | [11] 5.27 µM | [12] 33.1 µM | [13] 2.91 µM | [14] 5.78 µM | [15] 3.08 µM | [16] 8.05 µM | [17] 5.81 µM | [18] 9.91 µM | [19] 13 µM

O=C1C(Cl)=C(Cl)C(=O)C(Cl)=C1Cl
inactive: [17]
active: [1] 7 µM | [2] 11.9 µM | [3] 5.26 µM | [4] 10.3 µM | [5] 30.5 µM | [6] 12.4 µM | [7] 20 µM | [8] 4.97 µM | [9] 33.9 µM | [10] 12.8 µM | [11] 11.9 µM | [12] 20 µM | [13] 20 µM | [14] 20.1 µM | [15] 13.5 µM | [16] 14 µM | [18] 30.9 µM | [19] 15.1 µM

CCCCCCCCCCCC#N
inactive: [1] | [5] | [9] | [12] | [14] | [15]
active: [2] 32.3 µM | [3] 32.2 µM | [4] 30.2 µM | [6] 36.2 µM | [7] 20.6 µM | [8] 34.1 µM | [10] 20.6 µM | [11] 30.3 µM | [13] 28.8 µM | [16] 32.4 µM | [17] 32 µM | [18] 36.4 µM | [19] 32 µM

CC(Cc1ccc(C(C)(C)C)cc1)CN1C[C@@H](C)O[C@@H](C)C1 (stereo partly drawn)
inactive: [20]

Nc1cc(Cl)cc(Cl)c1
inactive: [20]

CCCOC(=O)c1ccccc1C(=O)OCCC
active: [4] 36.4 µM | [6] 20 µM | [18] 20 µM
inactive: [1] | [2] | [3] | [5] | [7] | [8] | [9] | [10] | [11] | [12] | [13] | [14] | [15] | [16] | [17] | [19]

COCC(=O)N(c1c(C)cccc1C)N1CCOC1=O
inactive: [1] | [2] | [3] | [4] | [5] | [6] | [7] | [8] | [9] | [10] | [11] | [12] | [13] | [14] | [15] | [16] | [17] | [18] | [19]

O=C(NC(=O)c1c(F)cccc1F)Nc1ccc(Oc2ccc(C(F)(F)F)cc2Cl)cc1F
inactive: [20]

CC(C)CCCCCCCOC(=O)c1ccccc1C(=O)OCCCCCCCC(C)C
inactive: [1] | [2] | [3] | [4] | [5] | [6] | [7] | [8] | [9] | [10] | [11] | [12] | [13] | [14] | [15] | [16] | [17] | [18] | [19]

CC[N+](=O)[O-]
inactive: [20]

c1ccc(Nc2ccc3ccccc3c2)cc1
active: [1] 32.9 µM | [2] 34.8 µM | [3] 23.6 µM | [4] 13.8 µM | [5] 20 µM | [6] 26 µM | [7] 31.9 µM | [8] 30.2 µM | [11] 32.5 µM | [12] 30.7 µM | [13] 34.4 µM | [14] 24.2 µM | [15] 28.3 µM | [17] 20 µM
inactive: [9] | [10] | [16] | [18] | [19]

CCOC(=O)NC(=S)Nc1ccccc1NC(=S)NC(=O)OCC
inactive: [20]

c1ccc2c(c1)CCCC2
inactive: [20]

CNC(=O)Oc1cc(C)c(SC)c(C)c1
active: [2] 20 µM | [3] 13 µM | [4] 20 µM | [8] 20 µM | [17] 11.8 µM
inactive: [1] | [5] | [6] | [7] | [9] | [10] | [11] | [12] | [13] | [14] | [15] | [16] | [18] | [19]
